# Test results published in PubChem BioAssay AID2284375 (EPA ToxCast).
# Inconclusive results are not listed. Activity calls are given as the source filed them. Rule for the calls: active = hit-call score of the fitted dose curve at least 0.9, where 1 is the maximum; inconclusive = response in the unintended direction; inactive = score below 0.9.
# Target: Estrogen receptor (Homo sapiens) (UniProt P03372)
# Test: ERF_US_NR_hESR1: Eurofins (ERF) Nuclear Receptor (NR) Cell Based Protein-Protein Interaction LeadHunter Assay for human Estrogen Receptor alpha (ERa) Agonism
# Description: ERF_US_NR_hESR1 is a cell-based, single-readout assay that uses extracted gene-proteins in a cell-line assay. Measurements were taken 5 hours after chemical dosing in a 384-well plate. See ERalpha Human Estrogen NHR Cell Based Agonist Protein-Protein Interaction Assay, DiscoverX.ERF_US_NR_hESR1 is an assay component calculated from the ERF_US_NR_hESR1 assay. It is designed to […].Data from the assay component ERF_US_NR_hESR1 was analyzed at the assay endpoint, ERF_US_NR_hESR1, in the positive analysis fitting direction relative to DMSO as the negative control and baseline of activity. Using a type of binding reporter, gain-of-signal activity can be used to understand changes in binding as they relate to gene ESR1. To generalize the intended target to other relatable targets, this assay endpoint is annotated to the nuclear receptor intended target family, where the subfamily is steroid.
# Cells were seeded in a total volume of 20 uL into white walled, 384-well microplates and incubated at 37C overnight prior to testing. Briefly, intermediate dilution of sample stocks was performed to generate 5X sample in assay buffer. 5 uL of 5X sample was added to cells and incubated at37C for 300 minutes. Final assay vehicle concentration was 1%. The results are expressed as a percent efficacy of the control ligand.
# Estrogen receptor (Homo sapiens), sequence (P03372 whole entry, looked up): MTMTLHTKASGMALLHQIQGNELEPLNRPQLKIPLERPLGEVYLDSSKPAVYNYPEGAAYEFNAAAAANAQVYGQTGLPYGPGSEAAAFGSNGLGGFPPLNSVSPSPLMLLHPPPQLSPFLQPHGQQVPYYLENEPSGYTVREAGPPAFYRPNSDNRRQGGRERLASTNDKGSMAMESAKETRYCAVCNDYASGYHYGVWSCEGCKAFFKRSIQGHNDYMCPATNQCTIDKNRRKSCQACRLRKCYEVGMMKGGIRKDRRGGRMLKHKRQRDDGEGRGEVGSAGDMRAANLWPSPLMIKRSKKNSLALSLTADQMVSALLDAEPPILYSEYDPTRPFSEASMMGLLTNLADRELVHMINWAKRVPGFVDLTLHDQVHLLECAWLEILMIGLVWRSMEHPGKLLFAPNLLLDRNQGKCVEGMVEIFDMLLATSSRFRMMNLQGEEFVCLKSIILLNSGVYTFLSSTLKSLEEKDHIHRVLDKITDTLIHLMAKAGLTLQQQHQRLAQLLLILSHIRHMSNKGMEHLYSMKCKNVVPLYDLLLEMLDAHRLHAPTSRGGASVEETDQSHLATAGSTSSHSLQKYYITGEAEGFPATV
SMILES,outcome,AC50
FC(F)(I)C(F)(F)C(F)(F)C(F)(F)I,inactive,
OCCC(F)(F)C(F)(F)C(F)(F)C(F)(F)C(F)(F)C(F)(F)F,inactive,
OCC(F)(F)C(F)(F)C(F)(F)C(F)(F)C(F)(F)C(F)(F)C(F)(F)C(F)(F)CO,,17.1 µM (active)
C=CC(=O)OCC(F)(F)C(F)(F)C(F)(F)C(F)(F)C(F)(F)C(F)(F)C(F)(F)C(F)F,inactive,
OCC(F)(F)C(F)(F)C(F)(F)C(F)(F)C(F)(F)C(F)(F)CO,,25.3 µM (active)
FC(F)(I)C(F)(F)C(F)(F)C(F)(F)C(F)(F)C(F)(F)I,,12.1 µM (active)
O=C(O)C(F)(OC(F)(F)C(F)(OC(F)(F)C(F)(F)C(F)(F)F)C(F)(F)F)C(F)(F)F (stereo not drawn),inactive,
OCCC(F)(F)C(F)(F)C(F)(F)C(F)(F)C(F)(F)C(F)(F)C(F)(F)C(F)(F)F,inactive,
FC(F)(F)C(F)(F)C(F)(F)C(F)(F)CCI,inactive,
O=P(O)(O)OCCC(F)(F)C(F)(F)C(F)(F)C(F)(F)C(F)(F)C(F)(F)F,inactive,
FC(F)(F)C(F)(F)C(F)(F)C(F)(F)C(F)(F)C(F)(F)I,inactive,
N=C(N)C(F)(F)C(F)(F)C(F)(F)C(F)(F)C(F)(F)C(F)(F)C(F)(F)F,inactive,
NC(=O)C(F)(F)C(F)(F)C(F)(F)C(F)(F)C(F)(F)C(F)(F)C(F)(F)F,inactive,
